Reference: PubChem BioAssay (Tox21)
The source made the active and inactive calls. Calls follow the shape of the full dose curve.

The molecules below were run against Acetylcholinesterase (Homo sapiens) (UniProt P22303) (assay: Acetylcholinesterase (AChE) small molecule antagonists: enzyme-based qHTS assay with human liver microsomes (AID 1347399; also: nearly all actives have a fitted effect of over 60% in size)). Conditions: Potency: qHTS inhibition; outcome: qHTS inhibition; series mostly up to 115 µM; activity change, negative = inhibition: at the top concentration.
Acetylcholinesterase (Homo sapiens), sequence (P22303 whole entry, looked up): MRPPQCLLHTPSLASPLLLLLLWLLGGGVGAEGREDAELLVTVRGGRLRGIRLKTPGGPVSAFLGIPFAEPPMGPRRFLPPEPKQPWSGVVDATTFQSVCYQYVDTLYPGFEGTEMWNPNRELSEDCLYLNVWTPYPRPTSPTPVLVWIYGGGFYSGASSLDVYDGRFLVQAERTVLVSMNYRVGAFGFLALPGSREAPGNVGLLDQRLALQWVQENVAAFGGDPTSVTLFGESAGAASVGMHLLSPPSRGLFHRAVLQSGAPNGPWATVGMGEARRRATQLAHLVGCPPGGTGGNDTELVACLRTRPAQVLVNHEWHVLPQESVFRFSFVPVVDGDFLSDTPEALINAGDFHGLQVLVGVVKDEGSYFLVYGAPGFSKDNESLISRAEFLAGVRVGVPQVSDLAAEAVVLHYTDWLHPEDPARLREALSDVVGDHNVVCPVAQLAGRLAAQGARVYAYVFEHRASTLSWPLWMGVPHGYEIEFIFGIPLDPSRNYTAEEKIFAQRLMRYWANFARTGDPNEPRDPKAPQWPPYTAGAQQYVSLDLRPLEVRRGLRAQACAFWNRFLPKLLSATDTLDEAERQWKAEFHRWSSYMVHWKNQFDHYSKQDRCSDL
Summary of the method: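 Recombinant human AChE (50 mU/mL in the enzyme mix) and human liver microsomes (0.25 mg/mL final) were preincubated with compound and NADPH (0.25 mg/mL final) for 30 min at 37 C. Acetylthiocholine/DTNB was then added; thiocholine was read colorimetrically after 10 min at room temperature.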
% is scaled to controls: 0 for no effect and ±100 for the full control effect.

SMILES	Potency	activity change, negative = inhibition
Nc1ccc2c(c1)C(=O)c1ccccc1C2=O	inactive	
C=C(C)C(=O)OCC(CC)(COC(=O)C(=C)C)COC(=O)C(=C)C	inactive	
CC1=C(CC(=O)O)c2cc(F)ccc2/C1=C\c1ccc(S(C)=O)cc1 (stereo not given)	inactive	
Clc1cccc(Cl)n1		0.327% (inactive)
C=C(C)C(=O)OCCOC(=O)C(=C)C	inactive	
O=C(NCCN1CCOCC1)c1ccc(Cl)cc1		-0.124% [at 53 µM] (inactive)
CCOC(=O)c1ccccc1C		0% (inactive)
CCC(C)(O)CCC=C(C)C (stereo not given)		0.512% (inactive)
C[N+]1(C)CCC(=C(c2ccccc2)c2ccccc2)CC1		0.861% [at 53 µM] (inactive)
C=C(C)C(=O)OCCOCCOCCOCCOC(=O)C(=C)C		-0.291% (inactive)
COc1cc2c(cc1OC)CN(C(=O)[C@H](C)N[C@@H](CCc1ccccc1)C(=O)O)[C@H](C(=O)O)C2		4.26% [at 53 µM] (inactive)
Nc1cc([N+](=O)[O-])cc(Cl)c1O		5.76% (inactive)
c1ccc2ncccc2c1	inactive	
Cc1ccc(S(=O)(=O)O)c(C)c1		0.382% (inactive)
CC1=C(/C=C/C(C)=C/C=C/C(C)=C/C(=O)O)C(C)(C)CCC1	inactive	
O=C(O)c1ccc(Cl)c(Cl)c1		0% (inactive)
O=C(Nc1cccc(Cl)c1)OCC#CCCl		0.146% (inactive)
O=c1[nH]sc2cc(Cl)ccc12		1.18% [at 53 µM] (inactive)
CN1C(=O)c2ccccc2C1=O		-1.51% (inactive)
CNCCCCOc1ccccc1Cc1ccccc1		-3.74% [at 53 µM] (inactive)

SMILES	Potency	activity change, negative = inhibition
Cc1[nH]c(C)c(Cl)c(=O)c1Cl		-0.336% [at 23.6 µM] (inactive)
Oc1cc(O)c(Cl)cc1Cl		-2.22% (inactive)
CC(=O)OC(C)OC(C)=O		-0.853% (inactive)
O=c1[nH]cnc2[nH]ncc12	inactive	
CCCCCCCC(=O)OCC		-0.416% (inactive)
COc1ccccc1OC(=O)Oc1ccccc1OC		-4.83% [at 53 µM] (inactive)
c1ccc(SCCSc2ccccc2)cc1		-1.71% (inactive)
CC(=O)OCC(=O)[C@@]12N=C(C)O[C@@H]1C[C@H]1[C@@H]3CCC4=CC(=O)C=C[C@]4(C)[C@H]3[C@@H](O)C[C@@]12C	inactive	
O=C(O)[C@@H](O)[C@H](O)[C@H](O)[C@@H](O)C(=O)O		33.8% [at 53 µM] (inactive)
CCC(C)N (stereo not given)		0.611% (inactive)
Nc1nc(=S)c2[nH]cnc2[nH]1	inactive	
CCc1cccc2c3c([nH]c12)C(CC)(CC(=O)O)OCC3 (stereo not given)	inactive	
C[C@]12CC[C@@H]3c4ccc(O)cc4CC[C@H]3[C@@H]1CC[C@@H]2O	inactive	
CCN(CC)CCOC(=O)C(c1ccccc1)C1CCCCC1 (stereo not given)		-0.924% [at 53 µM] (inactive)
CCN1CCN(C(=O)N[C@@H](C(=O)N[C@@H]2C(=O)N3[C@@H]2SC(C)(C)[C@H]3C(=O)O)c2ccccc2)C(=O)C1=O		0.728% [at 53 µM] (inactive)
CCCCCCCCCCCCOCC1CO1 (stereo not given)	inactive	
O=c1oc(=O)c2cc3c(=O)oc(=O)c3cc12	inactive	
CC(C)(C)CCCCCCOC(=O)c1ccccc1C(=O)OCCCCCCC(C)(C)C		1.14% (inactive)
CCCCCCCCCCCCOC(=O)c1cc(O)c(O)c(O)c1	inactive	
CCc1ccccc1		-0.504% (inactive)
